LYPLA1 counter – LYPLA1 (human) inhibition in PME1 counter-screen; O75608; recombinant LYPLA1, FP-Rh probe fluorescence polarization; inhibition, % at 5.9 µM; 320,000 compounds, 0.16% hits; AID 2174;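 active = inhibition above the mean of all tested compounds plus 3 SD, set per campaign, cut at about 14% in these data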;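 also: inhibitors block serine hydrolase probe labeling of LYPLA1 so polarization falls; 0% = enzyme with DMSO and 100% = wells lacking LYPLA1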
LYPLA2 counter – blocks human lysophospholipase 2, a PME1 counter-screen. AID 2177. O95372. recombinant LYPLA2, FP-Rh probe fluorescence polarization. 320,000 compounds, 0.38% hits. inhibition, % at 5.9 µM;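 active = inhibition above the screen-wide mean plus 3 SD, limit set per campaign, cut at about 26% in these data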;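 also: 0% = LYPLA2 with DMSO and 100% = wells lacking LYPLA2 enzyme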
Fam108B counter – blocks mouse Fam108B hydrolase in RBBP9 counter-screen; recombinant Fam108B, FP-Rh probe fluorescence polarization; inhibition, % at 9.51 µM; 300,000 compounds, 0.33% hits;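 active = inhibition above the screen mean inhibition plus 3 SD, computed separately per campaign, cut at about 18% in these data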;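 also: inhibitors lower polarization as less probe binds the enzyme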
PME-1 primary – PME-1 (human) inhibition; Q9Y570; recombinant PME-1, FP-Rh probe fluorescence polarization; inhibition, % at 5.9 µM; 320,000 compounds, 0.53% hits;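 active = inhibition above the campaign mean of all compounds plus 3 SD, cut at about 26% in these data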;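 also: competitive labeling of PME-1 active site by serine hydrolase directed probe; 0% = PME-1 with DMSO and 100% = wells lacking PME-1 enzyme; inhibitors block probe labeling so polarization falls and inhibition rises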
Target sequence (Q9Y570 whole entry, looked up): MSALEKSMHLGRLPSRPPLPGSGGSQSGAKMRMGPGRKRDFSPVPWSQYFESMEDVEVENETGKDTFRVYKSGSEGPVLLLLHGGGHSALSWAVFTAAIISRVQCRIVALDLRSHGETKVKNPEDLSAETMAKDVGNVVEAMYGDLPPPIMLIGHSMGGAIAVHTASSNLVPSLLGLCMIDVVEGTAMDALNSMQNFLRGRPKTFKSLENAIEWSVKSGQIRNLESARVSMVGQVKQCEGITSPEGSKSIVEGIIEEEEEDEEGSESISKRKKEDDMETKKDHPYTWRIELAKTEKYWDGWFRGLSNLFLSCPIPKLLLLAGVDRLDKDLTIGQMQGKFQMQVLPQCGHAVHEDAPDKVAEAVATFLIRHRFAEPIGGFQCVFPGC
PP1 inh – blocks human PP1-alpha phosphatase, a PP5 counter-screen | P62136 | AID 2235 | 320,000 compounds, 0.9% hits | inhibition, % at 6.7 µM | purified PP1alpha, OMFP fluorescence;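 active = inhibition above the mean inhibition of all tested compounds plus 3 SD, computed separately for each screening campaign, cut at about 15% in these data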
PP5 primary – inhibitors of human protein phosphatase 5 (PP5). P53041. purified PP5c, OMFP substrate fluorescence. inhibition, % at 6.7 µM. 320,000 compounds, 0.18% hits;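 active = inhibition above the campaign's mean inhibition across all tested compounds plus 3 SD, cut at about 9.5% in these data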;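 also: 0% = DMSO only and 100% = 100 µM cantharidin control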
Active calls of the source: *; nt = not tested or not shown; ! = not confirmed by another sample. This is a sample that favours compounds with a hit; in the whole collection about 1.8% have one here.

SMILES	LYPLA1 counter	LYPLA2 counter	Fam108B counter	PME-1 primary	PP1 inh	PP5 primary
COC(=O)CCCC1=CC2=CC(=O)C(C)(OC(=O)c3cnc4ccccc4n3)C(=O)C2=CO1 (stereo unspecified)	20*	24	13	25	6	1
CC/C(=N/NC(=O)c1ccc(Br)cc1)c1ccc(OCCN2CCOCC2)cc1	-1	11	1	4	1	0
COCCn1c(=NC(=O)c2ccc(S(=O)(=O)N3CCc4ccccc4C3)cc2)sc2cc(S(N)(=O)=O)ccc21	-34	-70	-41	-50	5	0
CCOc1ccc(NC(=S)NNc2ccnc3cc(Cl)ccc23)cc1	-6	-1	5	38*	13	0
C#CCOCCOCCOCCNc1nc(N2CCN(C(=O)C(Cc3ccc(O)cc3)n3cc(C(N)CC(C)C)nn3)CC2)nc(N2CCN(C(=O)C(Cc3cc4ccccc4[nH]3)n3cc(C(N)Cc4ccc(O)cc4)nn3)CC2)n1 (stereo unspecified)	-8	-4	-1	-1	17*	2
CCCCOc1cccc(C(=O)Nc2ccc(S(=O)(=O)Nc3nnc(CC)s3)cc2)c1	-9	20	-5	-9	15*	4
COc1cccc(/C=N/NC(=S)Nc2cccc(S(=O)(=O)N(C)C)c2)c1	-5	1	-1	15	-1	6
CC1(c2ccc3ccccc3c2)NC(=O)N(CC(=O)NCC(C)(C)N2CCOCC2)C1=O (stereo unspecified)	0	1	-1	1	-4	3
O=C1c2ccc(Cl)cc2S(=O)(=O)c2cccc(C(=O)N3CCN(c4ccc(Cl)cn4)CC3)c21	1	5	nt	8	8	4
CN1C(=O)NC(c2ccccc2[N+](=O)[O-])C2=C1CC(C)(C)CC2=O (stereo unspecified)	-3	-3	-7	-4	-3	0
Cc1ccc(N2C(=O)C(Cl)=C(N3CCOCC3)C2=O)c(C)c1	3	9	5	5	-2	4
COc1ccc(-n2cnc3cc(NS(=O)(=O)c4ccc(C)cc4)ccc32)cc1	-6	-4	-5	1	0	12*
Oc1[nH]c2ccccc2c1N=Nc1ncnc2c1oc1ccccc12	0	-3	4	30*	-5	-3
O=C(CN1c2ccccc2Sc2ccccc21)NNC(=S)Nc1ccc(Cl)cc1Cl	1	7	2	3	20*	-1
CN(CC(=O)Nc1cccc(F)c1)CC(=O)N(C)CC(=O)Nc1ccccc1Br	3	3	nt	-4	-4	-3
COC(=O)Cc1cc(=O)n2[nH]c(C)c(-c3ccccc3)c2n1	1	13	5	-4	5	-1
CSc1ccc(N=Nc2c(C)[nH]n(C)c2=O)cc1	5	9	0	-1	0	1
CC1CCCN(C(=O)CN2C(=O)CSc3ccc(S(=O)(=O)N4CCOCC4)cc32)C1 (stereo unspecified)	-1	2	-1	0	1	2
CC1(OC(=O)c2ccc(Cl)nc2)C(=O)C=C2C=C(C3CC3)OC=C2C1=O (stereo unspecified)	21*	21	20*	25	-3	0
O=C(C1CCN(S(=O)(=O)c2cccc3cccnc23)CC1)N1CCn2c1nc1ccccc12	2	-5	1	28*	-1	4
CCCc1ccc(-c2cc(C(=O)N/N=C/c3ccc([N+](=O)[O-])o3)c3ccccc3n2)cc1	-12	-17	8	9	17*	0
O=C(CSc1nnc(-c2ccco2)o1)N1CCOCC1	2	2	1	-5	-2	0
Cc1cc([N+](=O)[O-])ccc1NC(=O)CCC(=O)N1CCCC1	-5	-4	-2	-4	-5	-1
CCOC(=O)c1sc(NC(=O)Nc2cccc(Cl)c2)cc1C	-19	-13	25*	13	6	1
Cc1ccccc1C(=O)Nc1nnc(SCC(=O)NCc2ccco2)s1	-2	3	-1	5	-1	2
SMILES	LYPLA1 counter	LYPLA2 counter	Fam108B counter	PME-1 primary	PP1 inh	PP5 primary
Cc1sc(NC(=O)c2sc3nc4c(C)cccc4cc3c2N)c(C#N)c1C	-13	-10	6	1	17*	0
Cc1ccc(C(=O)NC(NCc2ccco2)C(Cl)(Cl)Cl)cc1 (stereo unspecified)	1	2	-3	-1	0	2
COc1cc2c(C#N)c(N3CCc4ccccc4C3)nc(N)c2c(N)n1	-2	-6	15	39*	6	7
CC(C#Cc1ccc2c(c1)COc1c3ccccc3nn1-2)OC(C)(C)C (stereo unspecified)	-3	-3	2	7	0	0
CCOC(=O)C(C)On1c(-c2ccccc2)nc2ccc([N+](=O)[O-])cc21 (stereo unspecified)	0	8	3	27*	-1	3
O=C(COC(=O)c1cc(-c2cccc3ccccc23)nc2ccccc12)NC1CCS(=O)(=O)C1 (stereo unspecified)	14	19	15	43*	-2	4
Cc1ccc(C(=O)C2=C(O)C(=O)N(Cc3cccnc3)C2c2cccc(Oc3ccccc3)c2)o1 (stereo unspecified)	-2	-3	2	7	45*	-1
Cc1ccc(C(=O)Nc2nnc(CC(=O)N/N=C/c3ccncc3)s2)cc1	-11	-11	-6	-5	15*	2
CC(C)CCNC(=O)C1CCN(S(=O)(=O)c2ccc3c(c2)CC(C)N3C(=O)C2CCC2)CC1 (stereo unspecified)	8	4	6	1	6	0
O=[N+]([O-])c1ccc(/C=C/c2ccc3cccc([N+](=O)[O-])c3n2)cc1	-7	0	-3	3	7	-7
CC(C)(C)OC(=O)COc1cc(OCC(=O)OC(C)(C)C)c2c(=O)cc(-c3ccccc3)oc2c1	-8	-11	-10	-5	17*	7
COc1ccc(CCN(C)C(=O)CN2C(=O)NC3(CCCc4ccccc43)C2=O)cc1OC (stereo unspecified)	1	3	-2	-2	-4	1
CCOC(=O)Nc1cc(NC(=O)OCC)c(C)nc1C	5	8	-2	-2	-6	-2
CCOc1cc(/C=N/NC(=O)c2cccc([N+](=O)[O-])c2)ccc1OS(=O)(=O)c1ccccc1	-17	-4	9	41*	0	5
COc1ccccc1/C=C(/CC(=O)NCc1ccc(F)cc1)c1nc2ccccc2s1	-8	-16	-13	-13	16*	-4
CC1(C)S[C@@H]2[C@H](NC(=O)COc3ccccc3)C(=O)N2C1C(=O)OCC1CCCCC1 (stereo partly specified)	-2	4	-7	-11	-12	7
Cc1ccc2[nH]c3c(N4CCc5ccccc5C4)ncnc3c2c1	-12	-11	14	30*	5	1
O=C(CN1C(=O)NC2(CCCC2)C1=O)OCc1cccc(Br)c1	-3	2	nt	-3	-1	-1

Screening results deposited in PubChem by The Scripps Research Institute Molecular Screening Center.
